Screen size: about 2,300 compounds; about 20 (0.9%) were called active. Shown is part of a subset that was picked to be rich in actives. Values without a mark were called inactive.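 How the source made its calls: active means mean activation across replicates above 26.72%, the hit cutoff set for this confirmation screen; inactive means the rest.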

The target in the assay is G-protein coupled receptor 151 (Homo sapiens) (UniProt Q8TDV0). Nature of the assay: GPR151 activators, triplicate retest, confirmation, cell-based, PathHunter beta-arrestin, luminescence, set 2 (AID 1508608).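 Further: 0% = plate median of compound wells and 100% = EA reagent high control.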 The settings on record: GPR151 PathHunter beta-arrestin cells, 90 min, at 11.2 µM, hits give high values, 100% = signal from added EA reagent.
Chain of G-protein coupled receptor 151 (Homo sapiens) (Q8TDV0 whole entry, looked up): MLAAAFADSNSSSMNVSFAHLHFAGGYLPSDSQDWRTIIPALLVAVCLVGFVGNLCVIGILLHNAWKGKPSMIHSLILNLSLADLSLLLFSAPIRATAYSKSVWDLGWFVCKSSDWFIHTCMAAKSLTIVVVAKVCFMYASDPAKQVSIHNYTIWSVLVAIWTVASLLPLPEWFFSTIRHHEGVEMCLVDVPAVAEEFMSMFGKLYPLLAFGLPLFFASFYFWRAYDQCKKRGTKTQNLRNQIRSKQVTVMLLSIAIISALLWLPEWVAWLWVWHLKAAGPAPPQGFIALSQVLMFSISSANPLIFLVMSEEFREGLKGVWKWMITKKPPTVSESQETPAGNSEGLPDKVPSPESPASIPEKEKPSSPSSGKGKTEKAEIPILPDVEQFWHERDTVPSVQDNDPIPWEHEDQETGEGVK
As to `CCCc1cc(=O)n2[nH]c(NCc3cccc(OC)c3)nc2n1`, the activation was -0.18%.
As to `O=C(Nc1ncc(C(O)(C(F)(F)F)C(F)(F)F)s1)c1ccccc1Cl`, the activation was -4.3%.
For `CCCCc1ccc(C(=O)N/C(=C\c2ccc(C)cc2)C(=O)Nc2ccc([N+](=O)[O-])cc2)cc1`, the activation is -6.88%.
The result for `Cc1sc2ncn(CC(=O)Nc3ccc(Oc4ccc(Cl)cc4)cc3)c(=O)c2c1C` reads 2.02%.
In the case of `O=[N+]([O-])c1ccc2nc(SCc3ccc(I)cc3)sc2c1` it was 3.08%.
The result for `Cc1ccc(Cl)cc1Nc1cc(N2CCOCC2)c2nonc2c1[N+](=O)[O-]` reads 3.43%; that for `COc1ccc(CCNC(=O)Cn2ncn3cccc3c2=O)cc1OC`, 3.19%; that for `CC1=C(C(=O)OCc2ccco2)C(c2ccc(F)cc2)NC(=O)N1` (configuration not stated), 3.69%.
Turning to `COC(=O)Cn1c(CN2CCOCC2)nc2c1c(=O)n(C)c(=O)n2C`, the activation was -2.55%.
The result for `CC(C)c1ccc(Cn2ccc3c4c(N)nc(NC5CC5)nc4ccc32)cc1` reads 104% (active).
In the case of `COc1ccccc1C1SC(NC(C)=O)=NN1C(C)=O` (configuration not stated) it was 4.02%.
The result for `COc1ccc(C(=O)NCC2CCCN2S(=O)(=O)c2cccs2)cc1OC` (configuration not stated) reads -1.78%.
Take `Cc1ccc(-c2cc(=O)c3cc(Cl)ccc3o2)cc1`: the activation was -6.67%.
The result for `Cc1ccc(NC(=O)/C(=C\c2ccco2)NC(=O)c2cccc(C)c2)cc1` reads 0.99%; that for `COc1cccc(Nc2nc(Nc3cc(C)ccc3C)nc(N3CCOCC3)n2)c1`, 8.14%; that for `CCOC(=O)c1c(NC(=O)c2ccc(Cl)cc2Cl)sc(C(=O)Nc2ccccc2F)c1C`, -10.1%.
The result for `O=C(NCCc1ccccc1)c1cc(S(=O)(=O)N2CCOCC2)ccc1F` reads -1.01%; that for `COc1ccc(-c2onc(C(F)(F)F)c2-c2ccc(Cl)cc2)c(O)c1`, 0.9%.
As for `Cc1ccc2nc(NC(=O)CCCN3C(=S)NC(C)(C)CC3C)sc2c1` (configuration not stated), the activation was 2.74%.
The result for `O=C1NC(=O)C(=Cc2ccc(-c3ccc(O)c([N+](=O)[O-])c3)o2)C(=O)N1` reads -2.55%; that for `CCOc1ccc(-c2cc(C(=O)N/N=C/c3ccc(O)c(OCC)c3)[nH]n2)cc1`, -0.84%; that for `CCOC(=O)C1=C(C)N=c2s/c(=C\c3cc(C)n(-c4ccc(C(=O)OCC)cc4)c3C)c(=O)n2C1c1ccc(OC)c(OC)c1` (configuration not stated), 1.8%.
The result for `Cc1cc2c(cc1S(=O)(=O)N1CCN(C3CCCCC3)CC1)OCC(=O)N2` reads -3.55%.
In the case of `CCN(CC)CCNC1=CC(=O)OC12CCCCC2` it was -1.78%.
For the compound `CN1CCN(C(CNS(=O)(=O)c2ccccc2)c2cccnc2)CC1` (configuration not stated), the activation is -1.58%.
The result for `O=c1ccc(=O)n(CN(c2ccccc2)c2ccccc2)[nH]1` reads 4.24%; that for `COc1ccccc1-c1nnc(C2CCN(S(=O)(=O)c3cccc(C#N)c3)CC2)o1`, -0.51%.
For `CCCOc1ccc(C2C3=C(CC(C)(C)CC3=O)N(CC(=O)O)C3=C2C(=O)CC(C)(C)C3)cc1OCC`, the activation was 4.15%.
For `COc1ccc(CCN2C(=O)c3ccc(Oc4ccc(Nc5ncnc6ccccc56)cc4)cc3C2=O)cc1OC`, the activation was 40.5% (active).
In the case of `Clc1ccc(-n2ncc3c(NCc4ccco4)ncnc32)cc1` it was 3.54%; in that of `CN1CCN(C(=O)c2cc3c(=O)[nH]c4ccccc4c3s2)CC1`, -2.02%.
In the case of `Cc1sc2c(c1C)c(=O)n(CCc1ccccc1)c(=O)n2CC(N)=O` it was -0.97%; in that of `O=C(c1ccco1)N1CCN(C(=O)C2(S(=O)(=O)c3ccc(Cl)cc3)CC2)CC1`, 4.46%; in that of `COc1ccc(CCN2C(=O)c3cccnc3C2=O)cc1OC`, 2.67%.
The result for `CCOC(=O)c1cnc2c(OC)cccc2c1NC1CCCCCC1` reads 18.4%; that for `COc1ccc(CCNc2cc(C)nc(Nc3ccc(-n4ccnc4)cc3)n2)cc1`, 41.2% (active).
For `CCCCOC(=O)N1CCOCCOCCN(C(=O)OCCCC)CCOCCOCC1`, the activation was -4.43%.
In the case of `CC1CCCCC1NS(=O)(=O)c1ccc2c(c1)CCN2C(=O)C1CC1` (configuration not stated) it was -8.17%; in that of `O=C(NCCc1nnc2n1CCN(Cc1ccccc1-c1ccco1)CC2)C1CCCO1` (configuration not stated), -0.22%; in that of `O=C(Cn1ncc2c(=O)oc3ccccc3c21)Nc1nc2ccccc2s1`, -0.55%.
In the case of `CC(C)c1ccc(/C=N\NC(=O)Cn2c(-c3nonc3N)nc3ccccc32)cc1` it was 0.86%; in that of `COc1ccc(CCNc2ccnc(Nc3ccc(-n4ccnc4)cc3)n2)cc1`, 38.8% (active).
In the case of `CCN(CC)CCNC(=O)CNC(=O)c1nn(-c2ccc(OC)cc2OC)c(=O)c2ccccc12` it was -4.28%; in that of `CCC[n+]1c(/C=C2\Sc3ccccc3N2CC)ccc2ccccc21`, 15.4%; in that of `CCCc1c(C)nc2c(C(=O)NCc3ccc(F)cc3)c[nH]n2c1=O`, 4.27%.
`C=C(CC(NP(=O)(OCC)OCC)(C(=O)OC)C(F)(F)F)c1ccccc1` (configuration not stated): the activation was 1.36%.
In the case of `CCOC(=O)c1ccc(CN(Cc2c(Cl)cccc2Cl)S(=O)(=O)c2cccc([N+](=O)[O-])c2)cc1` it was 0.8%.
Take `CCCOC1CCCN(Cc2c(C(=O)N(C)CCc3ccccc3)nc3sccn23)C1` (configuration not stated): the activation is 6.38%.
The result for `O=S(=O)(c1ccc(-c2csc(=Nc3cccc(Cl)c3)n2CCCO)cc1)N1CCCCC1` reads 14.5%; that for `COc1ccc(/C=c2\sc3ncnn3c2=O)c(OC)c1`, 1.55%.
For `CCCn1c(=O)c2c(nc3n2CC(C)CN3c2cccc(Cl)c2)n(C)c1=O` (configuration not stated), the activation was 3.55%.
In the case of `Cc1cccc(NCC(=O)N/N=C/c2ccccc2O)c1` it was -1.08%.
On to `Cc1ccc(S(=O)(=O)c2cc3cc([N+](=O)[O-])ccc3oc2=O)cc1C`, for which the activation is -3.29%.
The result for `CCC(C)NC(=O)CSc1nnc(-c2ccc(C)cc2)c(-c2ccc(C)cc2)n1` (configuration not stated) reads 6.79%; that for `Cc1ccc(COc2cccc3c2CCN(C)C3=O)cc1`, -4.68%; that for `CCCCOC(=O)c1ccc(N2C(=O)c3cccc([N+](=O)[O-])c3C2=O)cc1`, -3.4%.
The result for `O=C(Nc1nc2c(s1)-c1cccc3cccc-2c13)C1CC1` reads -2.94%; that for `COc1cc(/C=C/c2[nH]c(=O)[nH]c(=O)c2[N+](=O)[O-])ccc1OC(C)C`, -3.99%.
In the case of `CCOC(=O)CCN(Cc1ccccc1F)S(=O)(=O)c1ccc([N+](=O)[O-])cc1` it was -3.3%; in that of `COc1ccc(NC(=O)c2cc3c(CO)cnc(C)c3oc2=N)cc1Cl`, -0.43%; in that of `COC(=O)c1cc(Nc2ncnc3c2cnn3-c2ccc(Cl)cc2)cc(C(=O)OC)c1`, 5.3%.
Consider `COc1ccc(CCn2c(-c3ccc(Cl)cc3)csc2=Nc2ccc(F)cc2)cc1OC`, for which the activation is 2.13%.
The result for `COc1cccc(CC(=O)NCC2CC(Cc3ccc(F)cc3)=NO2)c1` (configuration not stated) reads -4.37%; that for `O/N=C(\C=N\O)C12CC3CC(CC(C3)C1)C2`, -1.69%; that for `CC(=O)c1cccc(NC(=O)Oc2ccccc2)c1`, 2.16%.
In the case of `Cn1nc2c(c1C(=O)NCC1CC(Cc3cccc(F)c3)=NO1)CCCC2` (configuration not stated) it was -2%; in that of `NC(=O)C1CCN(S(=O)(=O)c2ccc3c(c2)OCC(=O)N3)CC1`, -1.83%; in that of `COc1cc(C2=N/C(=C\c3cccc(F)c3)C(=O)O2)cc(OC)c1OC`, 0.44%.
With `CCOc1ccc(NC(=O)/C(C#N)=C/c2c[nH]c3ccccc23)cc1`, the activation is 1.37%.
In the case of `CC1=C(C(=O)OCC(C)C)C(c2ccc(Cl)cc2Cl)NC(=O)N1` (configuration not stated) it was 1.8%.
The result for `COC(=O)c1c(NC(=O)COc2cccc(C(F)(F)F)c2)sc2c1CCCC2` reads -0.94%; that for `COc1cccc(NC2c3ccccc3C(=O)N2c2cccnc2)c1` (configuration not stated), 0.11%.
In the case of `CCOc1ccc(/C=N/NC(=O)c2ccccc2OC(C)C)cc1O` it was -4.49%.
Take `O=C(NCC1CCC2(CCN(C(=O)Cc3cccc(F)c3)CC2)O1)c1ccccc1F` (configuration not stated): the activation was 0.36%.
In the case of `Cc1ccc2c(c1)NC(C)(C)c1ssc(=Nc3ccc(S(=O)(=O)Nc4nccc(C)n4)cc3)c1-2` it was 6.63%; in that of `CCN(CC)C(=O)CN(c1ccccc1)S(=O)(=O)c1ccc(C)cc1`, 4.39%.
In the case of `CCN(CC)S(=O)(=O)c1ccc(C(=O)Nc2nc3ccc([N+](=O)[O-])cc3s2)cc1` it was 2.56%; in that of `CCCCNC(=O)c1ccc2c(c1)ncn2-c1cc(OC)c(OC)c(OC)c1`, 3.91%; in that of `CC(C)C(NS(=O)(=O)c1cccc2nsnc12)C(=O)NC1CCCC1` (configuration not stated), -3.04%.
Take `CCOc1ccc(-c2ccc(/C=C3/C(=N)N4C=C(C)SC4=NC3=O)o2)c([N+](=O)[O-])c1`: the activation is -0.37%.
In the case of `O=C(c1ccccc1)c1cc2cc(Cl)ccc2oc1=O` it was 1.99%; in that of `O=C(NCCCN1CCOCC1)/C(=C/c1ccc(-c2cccc(C(F)(F)F)c2)o1)NC(=O)c1ccc(Cl)cc1`, 23.3%; in that of `O=C(CCCn1c2ccccc2c(=O)c2ccccc21)Nc1cccc(Cl)c1`, 6.83%.
The result for `O=c1/c(=C\c2ccccc2Cl)sc2nc3ccccc3n12` reads -1.37%.
The result for `N=C(N)SCc1csc2c1CCCC2` reads 1.33%; that for `O=C(Cn1c(=O)n(Cc2ccccc2Cl)c(=O)c2cccnc21)Nc1ccc(F)cc1`, -1.3%.
`O=C(CSc1nnc(Cc2cc(=O)[nH]c(=O)[nH]2)n1-c1ccccc1)NC1CCCC1`: the activation is 2.56%.

These data come from PubChem BioAssay AID1508608 (The Scripps Research Institute Molecular Screening Center, 2020).
